We go through 1 sequence from PMC7862700, “An all-to-all approach to the identification of sequence-specific readers for epigenetic DNA modifications on cytosine”.

Assay in all cases: DAPPL (digital affinity profiling via proximity ligation, sequencing); 10 mM Tris-HCl pH 7.5, 50 mM NaCl, 1 mM DTT, 4% glycerol, room temperature, 30 min; GST-TFs on glutathione beads, 16-mer random dsDNA library, 0.1% formaldehyde crosslink after washing; high values mean tight binding
Assay [1] deals with T1, FLI1 (Homo sapiens, UniProt Q01543 1-452).
T1 sequence: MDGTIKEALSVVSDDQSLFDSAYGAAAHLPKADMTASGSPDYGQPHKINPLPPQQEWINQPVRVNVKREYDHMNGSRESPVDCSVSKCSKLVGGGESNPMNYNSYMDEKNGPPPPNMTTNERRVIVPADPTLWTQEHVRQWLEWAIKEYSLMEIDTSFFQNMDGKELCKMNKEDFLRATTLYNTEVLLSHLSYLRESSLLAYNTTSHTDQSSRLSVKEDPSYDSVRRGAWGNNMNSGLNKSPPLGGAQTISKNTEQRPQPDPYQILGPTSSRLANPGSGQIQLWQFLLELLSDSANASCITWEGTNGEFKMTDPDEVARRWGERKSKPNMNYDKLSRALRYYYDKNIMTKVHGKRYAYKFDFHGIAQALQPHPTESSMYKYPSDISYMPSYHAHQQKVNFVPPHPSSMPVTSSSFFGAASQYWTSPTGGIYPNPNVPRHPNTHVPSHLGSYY
Particulars: protein: recombinant; tags: N-terminal GST; dsDNA, one strand shown. In a few lines:
(§1)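 Binding signal is each hexamer's read frequency for a factor divided by its frequency in the tag-only sample. The factors were GST-fused human transcription factors from yeast, captured on glutathione beads, DNA-barcoded and pooled with that sample. Pools were incubated with 200 nmole of a random double-stranded 16-mer DNA library in Tris/NaCl/DTT/glycerol buffer at room temperature for 30 min, then washed, crosslinked with 0.1% formaldehyde, proximity-ligated with BsaI/T4 ligase (1 h, 37 °C), PCR-amplified and sequenced on an Illumina NextSeq500.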

In assay [2] the target is T2, ELK1 (Homo sapiens, UniProt P19419 1-428).
T2 sequence: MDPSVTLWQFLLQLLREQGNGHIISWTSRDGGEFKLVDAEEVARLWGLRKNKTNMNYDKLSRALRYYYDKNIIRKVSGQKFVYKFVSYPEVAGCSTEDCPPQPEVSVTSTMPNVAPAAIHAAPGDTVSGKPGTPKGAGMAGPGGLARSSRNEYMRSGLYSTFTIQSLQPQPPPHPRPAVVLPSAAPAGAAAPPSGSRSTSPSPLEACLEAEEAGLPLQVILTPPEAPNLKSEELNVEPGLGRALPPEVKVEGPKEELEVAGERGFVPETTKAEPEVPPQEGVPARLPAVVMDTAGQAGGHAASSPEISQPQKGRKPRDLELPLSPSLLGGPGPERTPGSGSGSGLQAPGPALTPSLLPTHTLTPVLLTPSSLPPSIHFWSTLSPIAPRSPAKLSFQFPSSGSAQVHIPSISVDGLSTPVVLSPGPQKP
Conditions: protein: recombinant; tags: N-terminal GST; dsDNA, one strand shown. In a few lines: as §1

In assay [3] the target is T3, GABPA (Homo sapiens, UniProt Q06546 1-454).
T3 sequence: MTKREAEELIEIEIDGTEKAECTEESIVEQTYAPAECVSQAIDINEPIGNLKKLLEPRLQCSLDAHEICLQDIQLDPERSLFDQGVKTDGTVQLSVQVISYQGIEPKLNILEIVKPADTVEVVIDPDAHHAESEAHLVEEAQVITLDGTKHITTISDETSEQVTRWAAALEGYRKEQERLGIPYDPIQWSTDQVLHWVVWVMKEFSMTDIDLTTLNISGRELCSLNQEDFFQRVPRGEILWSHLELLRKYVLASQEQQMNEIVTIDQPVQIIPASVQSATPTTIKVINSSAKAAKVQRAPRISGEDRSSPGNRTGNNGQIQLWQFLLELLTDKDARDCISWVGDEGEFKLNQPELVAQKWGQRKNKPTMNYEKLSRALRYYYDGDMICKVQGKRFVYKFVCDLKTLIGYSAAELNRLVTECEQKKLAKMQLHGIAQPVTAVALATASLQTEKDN
Conditions: protein: recombinant; tags: N-terminal GST; dsDNA, one strand shown. The method in brief:
as §1

Assay [4] deals with T4, ERG (Homo sapiens, UniProt P11308 1-479).
T4 sequence: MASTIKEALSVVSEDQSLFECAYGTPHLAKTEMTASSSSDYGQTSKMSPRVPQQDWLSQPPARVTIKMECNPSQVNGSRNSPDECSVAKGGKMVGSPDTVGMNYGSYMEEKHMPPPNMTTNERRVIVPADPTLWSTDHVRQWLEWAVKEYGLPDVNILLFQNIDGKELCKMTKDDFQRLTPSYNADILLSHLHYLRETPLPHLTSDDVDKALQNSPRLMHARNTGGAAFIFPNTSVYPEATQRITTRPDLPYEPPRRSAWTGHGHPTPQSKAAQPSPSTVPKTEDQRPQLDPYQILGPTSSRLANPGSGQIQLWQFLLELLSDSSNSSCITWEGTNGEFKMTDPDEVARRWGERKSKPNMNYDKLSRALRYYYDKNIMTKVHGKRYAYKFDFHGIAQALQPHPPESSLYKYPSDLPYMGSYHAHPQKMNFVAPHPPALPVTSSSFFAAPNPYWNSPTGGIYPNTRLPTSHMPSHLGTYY
Conditions: protein: recombinant; tags: N-terminal GST; dsDNA, one strand shown. In a few lines: as §1

Assay [5] has as its target ELF1 (Homo sapiens, UniProt P32519 1-619). Particulars: protein: recombinant; tags: N-terminal GST; dsDNA, one strand shown. The method in brief:
as §1

Assay [6] concerns the target T5, EHF (Homo sapiens, UniProt Q9NZC4 1-300).
T5 sequence: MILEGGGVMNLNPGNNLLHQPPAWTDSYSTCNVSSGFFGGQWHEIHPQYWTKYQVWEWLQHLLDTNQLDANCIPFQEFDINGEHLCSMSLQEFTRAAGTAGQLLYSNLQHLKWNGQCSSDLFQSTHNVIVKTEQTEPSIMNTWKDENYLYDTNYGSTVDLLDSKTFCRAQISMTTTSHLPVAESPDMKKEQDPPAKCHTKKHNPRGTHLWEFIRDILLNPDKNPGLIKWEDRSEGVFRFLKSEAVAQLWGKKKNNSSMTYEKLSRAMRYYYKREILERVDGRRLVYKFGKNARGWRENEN
Conditions: protein: recombinant; tags: N-terminal GST; dsDNA, one strand shown. The method in brief: as §1

For assay [7], the target named is SPI1 (Homo sapiens, UniProt P17947 1-270). Conditions: protein: recombinant; tags: N-terminal GST; dsDNA, one strand shown. In a few lines: as §1
Assay [8] concerns the target SPIB (Homo sapiens, UniProt Q01892 1-262). Conditions: protein: recombinant; tags: N-terminal GST; dsDNA, one strand shown. The method in brief:
as §1

Assay [9] addresses T6, ELK3 (Homo sapiens, UniProt P41970 1-407).
T6 sequence: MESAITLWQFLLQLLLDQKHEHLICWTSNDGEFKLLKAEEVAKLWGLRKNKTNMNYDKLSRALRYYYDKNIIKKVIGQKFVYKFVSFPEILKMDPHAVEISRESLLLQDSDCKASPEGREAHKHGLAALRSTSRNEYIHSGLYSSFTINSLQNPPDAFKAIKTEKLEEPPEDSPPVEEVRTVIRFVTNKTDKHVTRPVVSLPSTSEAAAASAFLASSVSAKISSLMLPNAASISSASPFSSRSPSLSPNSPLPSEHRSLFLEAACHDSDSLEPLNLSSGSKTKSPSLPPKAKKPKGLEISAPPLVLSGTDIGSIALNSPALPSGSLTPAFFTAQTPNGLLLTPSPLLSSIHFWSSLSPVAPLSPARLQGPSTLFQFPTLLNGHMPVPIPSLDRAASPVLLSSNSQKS
Particulars: protein: recombinant; tags: N-terminal GST; dsDNA, one strand shown. The method in brief:
as §1

For assay [10], the target named is T7, FEV (Homo sapiens, UniProt Q99581 1-238).
T7 sequence: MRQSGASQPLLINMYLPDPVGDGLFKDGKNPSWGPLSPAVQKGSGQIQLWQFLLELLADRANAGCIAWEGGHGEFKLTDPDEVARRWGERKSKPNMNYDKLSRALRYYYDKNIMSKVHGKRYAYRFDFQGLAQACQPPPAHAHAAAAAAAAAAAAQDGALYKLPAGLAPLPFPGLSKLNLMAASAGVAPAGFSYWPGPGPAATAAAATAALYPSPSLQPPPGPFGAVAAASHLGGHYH
Particulars: protein: recombinant; tags: N-terminal GST; dsDNA, one strand shown. The method in brief: as §1

The target in assay [11] is ETV5 (Homo sapiens, UniProt P41161 1-510). Conditions: protein: recombinant; tags: N-terminal GST; dsDNA, one strand shown. In a few lines:
as §1

Assay [12] has as its target HSF1 (Homo sapiens, UniProt Q00613 1-529). Particulars: protein: recombinant; tags: N-terminal GST; chain copies: 3; dsDNA, one strand shown. The method in brief:
as §1

The target of assay [13] is T8, SPIC (Homo sapiens, UniProt Q8N5J4 1-248).
T8 sequence: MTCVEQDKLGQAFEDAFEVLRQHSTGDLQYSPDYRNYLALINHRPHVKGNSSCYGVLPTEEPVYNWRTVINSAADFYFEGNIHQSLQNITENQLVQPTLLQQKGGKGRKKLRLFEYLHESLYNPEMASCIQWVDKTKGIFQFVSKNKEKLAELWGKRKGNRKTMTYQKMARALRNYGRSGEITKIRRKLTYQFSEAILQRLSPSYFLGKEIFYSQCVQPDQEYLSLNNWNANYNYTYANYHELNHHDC
Conditions: protein: recombinant; tags: N-terminal GST; dsDNA, one strand shown. In a few lines: as §1

Assay [14] has as its target ELF4 (Homo sapiens, UniProt Q99607 1-663). Conditions: protein: recombinant; tags: N-terminal GST; dsDNA, one strand shown. The method in brief:
as §1

Assay [15] addresses T9, ELK4 (Homo sapiens, UniProt P28324-2 1-405).
T9 sequence: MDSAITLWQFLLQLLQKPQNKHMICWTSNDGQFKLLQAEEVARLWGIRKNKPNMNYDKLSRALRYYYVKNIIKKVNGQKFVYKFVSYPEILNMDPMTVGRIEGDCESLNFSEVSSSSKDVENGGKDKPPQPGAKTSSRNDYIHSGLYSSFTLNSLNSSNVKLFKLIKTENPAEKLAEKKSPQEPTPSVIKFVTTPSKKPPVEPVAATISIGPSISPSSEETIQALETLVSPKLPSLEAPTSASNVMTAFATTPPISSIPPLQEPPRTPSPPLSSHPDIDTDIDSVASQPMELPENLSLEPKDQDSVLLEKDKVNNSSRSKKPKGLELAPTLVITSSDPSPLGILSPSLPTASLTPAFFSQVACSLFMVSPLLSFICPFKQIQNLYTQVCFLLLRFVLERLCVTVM
Particulars: protein: recombinant; tags: N-terminal GST; dsDNA, one strand shown. The method in brief:
as §1

Assay [16] concerns the target T10, ETV2 (Homo sapiens, UniProt O00321 1-342).
T10 sequence: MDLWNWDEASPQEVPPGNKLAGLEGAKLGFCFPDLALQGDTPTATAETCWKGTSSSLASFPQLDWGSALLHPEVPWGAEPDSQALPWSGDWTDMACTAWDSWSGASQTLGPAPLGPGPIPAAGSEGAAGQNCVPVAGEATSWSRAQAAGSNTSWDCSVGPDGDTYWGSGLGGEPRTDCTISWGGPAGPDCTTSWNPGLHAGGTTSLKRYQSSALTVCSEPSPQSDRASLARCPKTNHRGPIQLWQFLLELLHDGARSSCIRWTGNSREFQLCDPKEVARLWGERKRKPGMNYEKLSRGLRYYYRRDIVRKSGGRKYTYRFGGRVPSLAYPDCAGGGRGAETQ
Conditions: protein: recombinant; tags: N-terminal GST; dsDNA, one strand shown. In a few lines:
as §1

Assay [17] addresses T11, ELF3 (Homo sapiens, UniProt P78545 1-371).
T11 sequence: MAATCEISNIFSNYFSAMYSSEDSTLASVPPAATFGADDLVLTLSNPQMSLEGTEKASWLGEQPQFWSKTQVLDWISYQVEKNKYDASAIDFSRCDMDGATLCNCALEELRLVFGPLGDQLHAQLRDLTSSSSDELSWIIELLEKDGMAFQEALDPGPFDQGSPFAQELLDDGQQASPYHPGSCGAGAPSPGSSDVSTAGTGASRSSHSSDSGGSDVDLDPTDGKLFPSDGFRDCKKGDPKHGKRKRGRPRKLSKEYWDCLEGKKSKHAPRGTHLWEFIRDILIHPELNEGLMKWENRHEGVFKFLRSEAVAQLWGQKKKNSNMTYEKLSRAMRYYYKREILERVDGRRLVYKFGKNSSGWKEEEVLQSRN
Conditions: protein: recombinant; tags: N-terminal GST; dsDNA, one strand shown. In a few lines:
as §1

In assay [18] the target is CRX (Homo sapiens, UniProt O43186 1-299). Particulars: protein: recombinant; tags: N-terminal GST; dsDNA, one strand shown. The method in brief:
as §1

The target in assay [19] is ETV1 (Homo sapiens, UniProt P50549 1-477). Particulars: protein: recombinant; tags: N-terminal GST; dsDNA, one strand shown. In a few lines:
as §1

Sequence of ETV5 (P41161 whole entry): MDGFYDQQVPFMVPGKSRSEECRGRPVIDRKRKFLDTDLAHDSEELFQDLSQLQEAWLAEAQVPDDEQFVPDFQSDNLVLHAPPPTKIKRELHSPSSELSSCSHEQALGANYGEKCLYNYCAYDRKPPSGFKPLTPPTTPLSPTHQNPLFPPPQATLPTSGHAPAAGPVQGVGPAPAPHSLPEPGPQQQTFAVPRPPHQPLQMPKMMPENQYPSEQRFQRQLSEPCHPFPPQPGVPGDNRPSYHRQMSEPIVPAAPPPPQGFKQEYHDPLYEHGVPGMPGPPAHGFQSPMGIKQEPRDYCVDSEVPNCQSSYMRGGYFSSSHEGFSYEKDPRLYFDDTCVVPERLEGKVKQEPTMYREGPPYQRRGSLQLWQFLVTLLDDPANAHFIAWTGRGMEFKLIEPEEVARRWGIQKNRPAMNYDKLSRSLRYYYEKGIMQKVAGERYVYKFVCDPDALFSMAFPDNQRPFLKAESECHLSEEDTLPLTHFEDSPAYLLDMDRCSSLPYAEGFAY
Sequence of SPIB (Q01892 whole entry): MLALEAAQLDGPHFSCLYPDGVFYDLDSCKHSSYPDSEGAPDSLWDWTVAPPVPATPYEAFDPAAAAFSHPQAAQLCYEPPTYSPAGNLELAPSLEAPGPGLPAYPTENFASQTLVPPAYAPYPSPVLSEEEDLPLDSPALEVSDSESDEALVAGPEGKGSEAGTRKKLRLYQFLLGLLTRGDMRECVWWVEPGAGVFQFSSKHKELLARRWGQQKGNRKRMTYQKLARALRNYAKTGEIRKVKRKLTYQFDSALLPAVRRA
Sequence of ELF1 (P32519 whole entry): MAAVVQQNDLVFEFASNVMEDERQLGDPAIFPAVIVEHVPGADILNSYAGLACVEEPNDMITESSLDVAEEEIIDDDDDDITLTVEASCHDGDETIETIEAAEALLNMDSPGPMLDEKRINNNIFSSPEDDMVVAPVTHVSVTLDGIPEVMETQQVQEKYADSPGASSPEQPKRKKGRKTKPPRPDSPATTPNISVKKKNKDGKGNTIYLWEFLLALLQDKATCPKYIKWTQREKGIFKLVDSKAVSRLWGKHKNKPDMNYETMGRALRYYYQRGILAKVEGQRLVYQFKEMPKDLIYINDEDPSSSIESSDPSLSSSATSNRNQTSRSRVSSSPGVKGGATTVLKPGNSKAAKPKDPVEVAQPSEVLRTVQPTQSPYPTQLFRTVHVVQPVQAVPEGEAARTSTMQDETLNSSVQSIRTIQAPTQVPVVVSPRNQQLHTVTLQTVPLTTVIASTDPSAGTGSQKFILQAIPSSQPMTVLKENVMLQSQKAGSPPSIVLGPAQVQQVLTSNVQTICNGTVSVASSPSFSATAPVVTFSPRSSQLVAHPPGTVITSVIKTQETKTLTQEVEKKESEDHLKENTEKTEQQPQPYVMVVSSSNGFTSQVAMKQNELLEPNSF
Sequence of HSF1 (Q00613 whole entry): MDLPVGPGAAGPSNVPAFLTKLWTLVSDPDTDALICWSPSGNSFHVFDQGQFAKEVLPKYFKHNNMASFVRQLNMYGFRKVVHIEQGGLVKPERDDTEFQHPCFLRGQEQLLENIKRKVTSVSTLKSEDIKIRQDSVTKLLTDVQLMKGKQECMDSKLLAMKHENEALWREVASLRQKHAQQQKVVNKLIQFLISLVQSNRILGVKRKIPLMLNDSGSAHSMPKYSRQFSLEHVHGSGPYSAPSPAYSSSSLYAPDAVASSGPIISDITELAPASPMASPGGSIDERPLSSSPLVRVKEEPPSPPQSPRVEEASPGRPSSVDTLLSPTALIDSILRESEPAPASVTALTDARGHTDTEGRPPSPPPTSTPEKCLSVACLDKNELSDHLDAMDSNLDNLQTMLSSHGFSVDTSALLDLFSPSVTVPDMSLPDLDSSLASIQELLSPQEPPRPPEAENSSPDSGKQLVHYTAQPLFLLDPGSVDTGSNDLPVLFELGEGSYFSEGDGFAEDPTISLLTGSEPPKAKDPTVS
Sequence of ELF4 (Q99607 whole entry): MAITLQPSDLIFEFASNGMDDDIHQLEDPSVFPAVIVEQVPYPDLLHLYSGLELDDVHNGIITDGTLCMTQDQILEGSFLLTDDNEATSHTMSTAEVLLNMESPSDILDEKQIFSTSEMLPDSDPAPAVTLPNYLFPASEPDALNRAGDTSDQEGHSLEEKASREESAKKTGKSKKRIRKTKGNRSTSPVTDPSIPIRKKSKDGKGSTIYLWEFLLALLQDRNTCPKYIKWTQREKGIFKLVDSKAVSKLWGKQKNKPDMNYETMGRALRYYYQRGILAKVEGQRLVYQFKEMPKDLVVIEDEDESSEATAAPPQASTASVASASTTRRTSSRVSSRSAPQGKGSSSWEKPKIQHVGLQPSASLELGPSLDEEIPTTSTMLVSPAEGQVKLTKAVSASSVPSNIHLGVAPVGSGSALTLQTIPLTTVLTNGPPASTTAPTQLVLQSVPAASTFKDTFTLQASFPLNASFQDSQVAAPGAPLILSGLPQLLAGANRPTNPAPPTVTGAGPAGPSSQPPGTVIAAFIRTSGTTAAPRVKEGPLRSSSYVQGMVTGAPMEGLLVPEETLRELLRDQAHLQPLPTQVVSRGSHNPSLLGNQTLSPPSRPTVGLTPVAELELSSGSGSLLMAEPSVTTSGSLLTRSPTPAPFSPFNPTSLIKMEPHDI
Sequence of ETV1 (P50549 whole entry): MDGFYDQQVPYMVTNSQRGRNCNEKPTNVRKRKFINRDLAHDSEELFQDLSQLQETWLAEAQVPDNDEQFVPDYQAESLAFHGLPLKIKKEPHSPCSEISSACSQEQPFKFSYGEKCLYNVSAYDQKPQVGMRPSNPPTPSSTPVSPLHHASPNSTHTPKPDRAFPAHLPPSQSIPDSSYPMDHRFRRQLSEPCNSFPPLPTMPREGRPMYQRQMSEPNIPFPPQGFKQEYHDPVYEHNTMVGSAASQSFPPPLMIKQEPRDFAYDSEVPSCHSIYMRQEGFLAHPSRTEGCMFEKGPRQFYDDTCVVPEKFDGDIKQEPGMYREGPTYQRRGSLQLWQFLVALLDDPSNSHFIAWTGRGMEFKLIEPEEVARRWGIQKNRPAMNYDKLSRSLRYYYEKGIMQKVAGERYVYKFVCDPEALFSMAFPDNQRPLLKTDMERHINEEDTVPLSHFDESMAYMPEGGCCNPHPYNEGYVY
Sequence of CRX (O43186 whole entry): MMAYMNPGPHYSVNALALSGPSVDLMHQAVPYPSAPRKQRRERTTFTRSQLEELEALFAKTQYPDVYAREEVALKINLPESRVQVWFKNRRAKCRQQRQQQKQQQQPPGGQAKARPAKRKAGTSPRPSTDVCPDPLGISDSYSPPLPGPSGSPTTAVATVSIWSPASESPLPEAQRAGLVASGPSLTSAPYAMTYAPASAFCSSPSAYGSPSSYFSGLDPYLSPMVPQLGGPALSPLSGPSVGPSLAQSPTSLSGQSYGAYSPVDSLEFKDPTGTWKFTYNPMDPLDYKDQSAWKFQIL

For ACTCTA, the binding signal was 1.42 fold enrichment (6-mer frequency, TF over GST control) in assay [1]; 1.46 fold enrichment (6-mer frequency, TF over GST control) in [2]; 1.52 fold enrichment (6-mer frequency, TF over GST control) in assay [3]; 1.39 fold enrichment (6-mer frequency, TF over GST control) in [4]; 1.52 fold enrichment (6-mer frequency, TF over GST control) in assay [5]; 1.56 fold enrichment (6-mer frequency, TF over GST control) in [6]. Also, the binding signal in [7] was 1.5 fold enrichment (6-mer frequency, TF over GST control); in assay [8], 1.45 fold enrichment (6-mer frequency, TF over GST control); in assay [9] it was 1.38 fold enrichment (6-mer frequency, TF over GST control); in assay [10], 1.45 fold enrichment (6-mer frequency, TF over GST control); in assay [11], 1.48 fold enrichment (6-mer frequency, TF over GST control); in [12], 1.63 fold enrichment (6-mer frequency, TF over GST control). The binding signal is 1.63 fold enrichment (6-mer frequency, TF over GST control) in assay [13]; 1.41 fold enrichment (6-mer frequency, TF over GST control) in assay [14]; 1.43 fold enrichment (6-mer frequency, TF over GST control) in [15]; 1.41 fold enrichment (6-mer frequency, TF over GST control) in assay [16]; 1.36 fold enrichment (6-mer frequency, TF over GST control) in assay [17]; 1.52 fold enrichment (6-mer frequency, TF over GST control) in assay [18]. For the same sequence, the binding signal in [19] is 1.42 fold enrichment (6-mer frequency, TF over GST control).
